Measurements published in PubChem BioAssay (NCATS).
Calls of active or inactive are those of the source. The call rests on the fitted dose curve; in most records, active means well fitted curve in the direction sought with a large enough effect; inactive means no such curve, though single readings can be large or run the other way.

biological target: Alpha-galactosidase (Coffea arabica) (UniProt Q42656); test: Counterscreen for Glucocerebrosidase Inhibitors: qHTS Assay for Coffee Bean alpha-Galactosidase at pH 5.9 (AID 998); details: coffee bean alpha-galactosidase enzyme assay; series mostly up to 76.9 µM
Sequence (Q42656 whole entry, looked up): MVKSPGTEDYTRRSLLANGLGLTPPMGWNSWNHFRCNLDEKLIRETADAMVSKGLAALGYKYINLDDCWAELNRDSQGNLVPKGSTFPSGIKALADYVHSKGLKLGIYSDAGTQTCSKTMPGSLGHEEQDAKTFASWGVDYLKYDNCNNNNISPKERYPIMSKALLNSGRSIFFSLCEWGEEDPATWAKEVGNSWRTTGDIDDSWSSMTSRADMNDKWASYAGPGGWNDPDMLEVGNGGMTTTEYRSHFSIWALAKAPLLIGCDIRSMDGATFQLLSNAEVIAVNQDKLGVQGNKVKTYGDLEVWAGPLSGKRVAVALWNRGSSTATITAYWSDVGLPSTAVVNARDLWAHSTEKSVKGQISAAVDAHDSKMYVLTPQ
In short: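 Enzyme 2 nM + cpd (0.7 nM–77 uM titration) + 4-MU-alpha-Gal 80 uM, pH 5.9 citrate/Tween-20, RT 20 min, NaOH/glycine stop pH 10, fluor 365/440. Normalized to no-enzyme and full-activity controls; Hill-fit AC50.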

Structure (SMILES)	outcome
O=C(O)[C@@H]1CCCN[C@H]1C(=O)O	inactive
CCCCC/C=C\C[C@H](O)/C=C\c1cccc(C[C@H](O)CCCCO)n1	inactive
Oc1cc2c(c(Cl)c1O)CCNC[C@H]2c1ccccc1	inactive
Oc1cc(O)cc(/C=C\c2ccc(O)c(O)c2)c1	inactive
Nc1ncnc2c1nc(Sc1ccc(Cl)cc1)n2[C@@H]1O[C@H]2COP(=O)(O)O[C@@H]2[C@H]1O	inactive
Cc1ccccc1/C=C\C1=NCCN1	inactive
COc1cc(=O)n(C)c2c(OC[C@@H](O)C(C)(C)O)cccc12	inactive
C#C[C@]1(O)CC[C@H]2[C@H]3CCC4=Cc5oncc5C[C@]4(C)[C@@H]3CC[C@]21C	inactive
O=C(O)CCC(=O)N1CCC[C@H]1C(=O)O	inactive
CC1=C(\C=C/C(C)=C/C=C\C(C)=C\C(=O)O)C(C)(C)CCC1	inactive
COc1ccc(CCN(C)CCC[C@@](C#N)(c2ccc(OC)c(OC)c2)C(C)C)cc1OC	inactive
CC(C)C[C@H](NC(=O)[C@@H](O)[C@@H](N)Cc1ccccc1)C(=O)O	inactive
CC(C)(C)c1cc(/C=C(\C#N)C(N)=S)cc(C(C)(C)C)c1O	inactive
COc1ccccc1N1CCN(CCCCNS(=O)(=O)c2cccc3c(N(C)C)cccc23)CC1	inactive
O=C(O)/C=C\[C@H](O)c1ccc(Cl)cc1	inactive
CC(C)NC[C@H](O)c1ccc(NS(C)(=O)=O)cc1	inactive
Cn1cc(C(F)(F)F)nc1-c1ccc(OC[C@@H](O)CNCCOc2ccc(O)c(C(N)=O)c2)cc1	inactive
Oc1cc2c(cc1O)[C@H](c1ccccc1)CNCC2	inactive
CC(=O)OCC1=C(C(=O)O)N2C(=O)[C@@H](NC(=O)CSc3ccncc3)[C@@H]2SC1	inactive
CC(C)(C)[C@@]1(O)CCN2C[C@@H]3c4ccccc4CCc4cccc(c43)[C@@H]2C1	inactive

Structure (SMILES)	outcome
NC[C@@H]1O[C@@H](O[C@H]2[C@@H](O)[C@H](O[C@@H]3[C@H](O)[C@H](N)C[C@H](N)[C@H]3O[C@@H]3O[C@@H](CO)[C@H](O)[C@H](O)[C@@H]3N)O[C@H]2CO)[C@H](N)[C@H](O)[C@@H]1O	inactive
O=C(O)/C=C\c1cnc[nH]1	inactive
COC(=O)C1=C(C)NC(C)=C([N+](=O)[O-])[C@H]1c1ccccc1C(F)(F)F	inactive
Nc1nc2c(nc(Br)n2[C@@H]2O[C@H]3COP(=O)(O)O[C@@H]3[C@H]2O)c(=O)[nH]1	inactive
COc1cc2c(cc1OC)[C@H](c1ccccc1)CN(C)CC2	inactive
CCn1cc(C(=O)O)c(=O)c2cc(F)c(N3CCN[C@@H](C)C3)c(F)c21	inactive
CC[C@H](C)C(=O)O[C@H]1CCC=C2C=C[C@H](C)[C@H](CC[C@@H]3C[C@H](O)CC(=O)O3)[C@H]21	inactive
CNC(=O)[C@@H]1O[C@@H](n2cnc3c(N)ncnc32)[C@@H](O)[C@H]1O	inactive
Cc1ccccc1[C@@H](OCCN(C)C)c1ccccc1	inactive
NC(=NCc1ccc(Cl)c(Cl)c1)NC(=O)c1nc(Cl)c(N)nc1N	inactive
CC[C@H](C)[C@@H]1O[C@]2(CC[C@@H]1C)C[C@H]1C[C@H](CC=C(C)[C@@H](O[C@H]3C[C@H](OC)[C@H](O[C@H]4C[C@H](OC)[C@H](O)[C@H](C)O4)[C@H](C)O3)[C@@H](C)C=CC=C3CO[C@@H]4[C@@H](O)C(C)=C[C@H](C(=O)O1)[C@@]34O)O2	inactive
CC(C)NC[C@@H](O)COc1ccc(CCOCC2CC2)cc1	inactive
C[C@@H]([C@H](O)c1ccc(O)cc1)N1CCC(Cc2ccccc2)CC1	inactive
O=C(O)CCCC[C@H]1CCSS1	inactive
N=C1Sc2ccccc2C2=NCCCN12	inactive
CC(=O)/C(C)=N\O	inactive
C=C/C(C)=C/[C@]1(C)SC(=O)C(C)=C1O	inactive
CCCCCCCCCCCCCCCCCC(=O)NC[C@@H](COP(=O)([O-])OCC[N+](C)(C)C)OCC	inactive
CNc1ncnc2c1ncn2[C@H]1C[C@@H](OP(=O)(O)O)[C@H](COP(=O)(O)O)O1	inactive
CN1CCc2c(cc(O)c(O)c2Cl)[C@H](c2cccc(Cl)c2)C1	inactive
